# Test results: PubChem BioAssay AID488969 (Vanderbilt High Throughput Screening Facility, 2010)
# In all, about 110,000 compounds were measured (“z-score”: median about -0.1, highest 2% from about 2 on). Only a selection was taken, and the highest values are over-represented in it overall. Activity calls are given as the source filed them.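 How the source made its calls: active means z-score in the third read window above 3 or below -3; inactive means the rest.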
# Molecular target: Metabotropic glutamate receptor 8 (Rattus norvegicus) (UniProt P70579)
# Sequence (P70579 whole entry, looked up): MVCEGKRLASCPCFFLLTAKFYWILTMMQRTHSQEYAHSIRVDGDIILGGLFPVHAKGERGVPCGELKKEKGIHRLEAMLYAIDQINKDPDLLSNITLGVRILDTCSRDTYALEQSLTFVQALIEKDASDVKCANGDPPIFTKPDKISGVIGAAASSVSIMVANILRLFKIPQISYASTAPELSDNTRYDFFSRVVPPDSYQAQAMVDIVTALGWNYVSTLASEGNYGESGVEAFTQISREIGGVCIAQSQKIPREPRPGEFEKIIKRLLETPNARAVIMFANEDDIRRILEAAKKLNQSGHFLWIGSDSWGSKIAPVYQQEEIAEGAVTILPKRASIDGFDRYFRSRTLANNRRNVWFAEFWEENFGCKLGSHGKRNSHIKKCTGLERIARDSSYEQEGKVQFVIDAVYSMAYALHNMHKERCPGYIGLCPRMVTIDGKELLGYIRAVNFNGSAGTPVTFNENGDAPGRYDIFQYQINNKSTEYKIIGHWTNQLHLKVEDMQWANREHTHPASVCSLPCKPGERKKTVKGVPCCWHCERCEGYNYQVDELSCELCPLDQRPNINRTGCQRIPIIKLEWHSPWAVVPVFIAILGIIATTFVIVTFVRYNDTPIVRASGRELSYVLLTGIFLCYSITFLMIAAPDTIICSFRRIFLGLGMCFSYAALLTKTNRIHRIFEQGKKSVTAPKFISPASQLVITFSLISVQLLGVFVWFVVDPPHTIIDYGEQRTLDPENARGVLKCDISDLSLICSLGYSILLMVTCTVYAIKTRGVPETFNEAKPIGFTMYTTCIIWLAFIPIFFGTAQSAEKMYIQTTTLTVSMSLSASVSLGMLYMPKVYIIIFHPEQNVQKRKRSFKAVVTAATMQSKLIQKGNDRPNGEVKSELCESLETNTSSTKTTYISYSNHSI
# Assay: rat mGluR8 modulators via GIRK flux, primary screen, cell-based, thallium flux, HTS (AID 488969)
# Details: HEK293 rat mGluR8, GIRK (G protein-gated inwardly rectifying potassium channel) thallium flux, FluoZin2; at 10 µM; stronger effect = higher value; submaximal glutamate (EC20) added with thallium
row,Compound,z-score
1,CCC(=O)Nc1ccc(NC(=O)c2cccc(OC)c2)nc1,0.209
2,Cc1c(Cl)cccc1-n1ccnc1SCC(=O)O,-0.317
3,CCOc1ccccc1C(=O)NC(CO)C(=O)O (stereo unspecified),-0.109
4,CCC(CC)c1nnc(NC(=O)C2COc3ccccc3O2)s1 (stereo unspecified),3.82 (active)
5,OC(CN1C2=NCCCN2c2ccccc21)c1ccc(Br)cc1 (stereo unspecified),3.3 (active)
6,Cc1onc(-c2ccccc2)c1C(=O)Nc1nc2c(s1)CCCC2,0.165
7,O=C(NCCCCNC(=O)c1cccnc1)c1cccnc1,8.98 (active)
8,Cc1cc(C)c(NC(=O)C2CCCCN2C)c(C)c1 (stereo unspecified),-0.0533
9,CC1(C)CC(CC(=O)Nc2ccccc2[N+](=O)[O-])C(=O)O1 (stereo unspecified),-0.0252
10,CSc1ccc(/C=N/NC(=O)c2sccc2C)cc1,-0.312
11,CCOC(=O)CNS(=O)(=O)c1ccc(C(=O)O)cc1,0.207
12,Cn1ncc(Br)c1C(=O)OCC(=O)Nc1nc(-c2ccccc2)cs1,-0.654
13,COc1cccc(-c2nc(Oc3cc(C)cc(C)c3)c3ccccc3n2)c1O,0.123
14,CCCCn1c(O)c(N=NC(=O)Cn2c(C(F)(F)F)nc3ccccc32)c2ccccc21,0.194
15,O=C(NCc1cccs1)c1ccccc1C(=O)NCc1cccs1,-0.214
16,COC(=O)c1ccc(C2C(Oc3ccc(OC)cc3)C(=O)N2CCc2ccc(OC)c(OC)c2)cc1 (stereo unspecified),-0.234
17,CCC(c1c(C)[nH]oc1=O)c1c(C)[nH]oc1=O,0.119
18,Cc1cc2c(C)nc3ccccc3c2o1,-0.371
19,Cc1cccc(OCC(=O)Nc2ccccc2N2CCCCC2)c1,0.378
20,CCOC(=O)c1c(-c2ccc(C)cc2)csc1NC(=S)NC(=O)c1ccccc1,0.153
21,Cc1ccc(/C=C/C2=NN(Cc3ccc(Cl)c(Cl)c3)C(=O)CC2)cc1,-0.176

row,Compound,z-score
1,Cc1cccc(-c2nnc(SCC(=O)N3c4ccccc4CCc4ccccc43)n2C)c1,-0.366
2,CC(OC(=O)Cc1coc2cc3c(cc12)CCC3)C(=O)NCc1ccc2c(c1)OCO2 (stereo unspecified),0.706
3,CC1CCCN(C(=O)CCCn2c(=S)[nH]c3ccccc3c2=O)C1 (stereo unspecified),4.5 (active)
4,COc1ccc(C(=O)NC(=S)Nc2ccccc2N2CCCCC2)cc1[N+](=O)[O-],0.366
5,CC1CCC(C(=O)NC(C(=O)N2CCc3ccccc3C2)C(C)C)CC1 (stereo unspecified),-0.269
6,CCCC(=O)Nc1ccc(NC(=O)c2cccc(OC)c2)nc1,2.18
7,CCOC(=O)c1c(NC(=O)C2C3CCC(O3)C2C(=O)O)sc(C)c1-c1ccc(C)cc1 (stereo unspecified),-0.26
8,CC(C)(C)c1ccc(C(=O)NNC(=O)C(=O)N2CCCCC2)cc1,0.478
9,O=C(N/C(=N\O)c1ccccc1)Nc1ccc(Cl)cc1,2.01
10,CC(C)OC(=O)c1c(N)n(CCCN2CCOCC2)c2nc3ccccc3nc12,-0.444
11,CCOC(=O)N1CCN(C(=O)CN(c2cc(C(F)(F)F)ccc2Cl)S(C)(=O)=O)CC1,0.421
12,Cc1ccc(N2CC(C(=O)N/N=C/c3sccc3C)CC2=O)cc1 (stereo unspecified),3.3 (active)
13,Cc1ccc(CN2C3=NCCCN3c3ccccc32)cc1,3.51 (active)
14,Cc1ccccc1-c1noc(-c2ccc(Cl)cc2)n1,-0.0855
15,Cn1c(-c2sc3cc(C(F)(F)F)cnc3c2-c2ccccc2)n[nH]c1=S,1.26
16,O=C1c2ccccc2NC(c2cn[nH]c2-c2ccccc2)N1O (stereo unspecified),-0.0761
17,CCN1/C(=C2/OC(=S)N(C)C2=O)Sc2ccccc21,1.02
18,Cc1ccccc1-c1nc(-c2ccc(NC(=O)c3ccc(Br)o3)cc2)no1,0.0114
19,O=C(NC(=S)Nc1nc2c(s1)CCCC2)c1ccc(C(=O)c2ccccc2)cc1,2.41
20,N#Cc1c(-c2ccc(C(F)(F)F)cc2)cc(-c2ccccc2)[nH]c1=S,1.24
21,Cn1ncc2c(NCc3ccccc3)ncnc21,-0.129

row,Compound,z-score
1,CCOCCCNc1nc2ccccc2[nH]1,-0.0367
2,Cc1ccc(/C=N/NC(=S)N2CCOCC2)cc1,4.72 (active)
3,CCN1CCCC1Cn1cnc2c([nH]c3cc(OC)ccc32)c1=O (stereo unspecified),-0.271
4,O=C(Nc1cc(Cl)ccc1Oc1ccccc1)c1ccc(F)cc1,-0.256
5,Cn1c(C(=O)NCCN2CCCCCC2)cc2c(=O)n(C)c3ccccc3c21,1.86
6,S=C1Nc2cc(Cl)ccc2Sc2ccccc21,11.3 (active)
7,Cc1ccccc1NC(=S)NC(C)CCc1ccccc1 (stereo unspecified),0.22
8,CCOC(=O)C1CCCN(C(=O)Cn2sc3nc(C)cc(C)c3c2=O)C1 (stereo unspecified),2.2
9,Fc1ccc(-c2nnc3ccc(N4CCc5ccccc5C4)nn23)cc1,2.89
10,CCOn1c(=O)c(-c2cccs2)[n+]([O-])c2ccccc21,-2.21
11,CNC(=O)CSc1nc2c(c(=O)n(C)c(=O)n2C)n1Cc1ccc(C)cc1,2.07
12,CCC1(C)CC(c2csc(N)n2)CCO1 (stereo unspecified),2.98
13,O=C(c1cccc(F)c1)N1CCN(C(=O)c2cc(-c3ccc(Cl)cc3Cl)on2)CC1,3.48 (active)
14,CC1CCC2(CC1)NC(=S)N(c1ccccc1)N2 (stereo unspecified),0.323
15,O=C(OCCN1C(=O)c2cccc3c(N4CCOCC4)ccc(c23)C1=O)c1ccc(Cl)cc1Cl,-0.884
16,O=C(Nc1nnc(C(F)(F)F)s1)C1COc2ccccc2O1 (stereo unspecified),-0.109
17,O=C(O)c1cc(NS(=O)(=O)c2ccc(N3CCCCC3)c([N+](=O)[O-])c2)cc(C(=O)O)c1,-0.105
18,CN(C)CCNC(=O)c1cc2c(=O)n(C)c3ccccc3c2n1C,0.703
19,CCOC(=O)C1=C(CNCc2ccccc2Cl)NC(=O)NC1c1ccc2c(c1)OCO2 (stereo unspecified),0.278
20,CCOC(=O)c1c(NC(=O)c2ccccc2C)sc2c1CC(C)(C)OC2,-0.332
21,COc1ccc(NCC(=O)Nc2ccccc2C#N)cc1Cl,-0.204

row,Compound,z-score
1,CCn1c(SCc2ccc(Cl)cc2)nc2nc3c(cc2c1=O)CCCC3,0.193
2,O=Cc1ccc(OC(=O)c2cc(Cl)nc3ccccc23)cc1,-0.764
3,CCOc1ccc(OCCSc2nc3ccccc3[nH]2)cc1,3.67 (active)
4,O=C(C/C(=N\NC(=O)c1ccccc1Br)C(F)(F)F)c1cccs1,0.65
5,COC(=O)CSC1=C(C#N)C(c2sccc2C)CC(=O)N1 (stereo unspecified),0.174
6,CC(C)c1c(O)nc(SCC(=O)N2CCOCC2)[nH]c1=O,-0.357
7,CCNC(=O)NC(=O)C(C)OC(=O)c1cccnc1SC (stereo unspecified),-0.0754
8,Cc1cccc(N2CCN(C(=O)Cn3sc4nc(C)cc(C)c4c3=O)CC2C)c1 (stereo unspecified),0.149
9,Cc1ccc(Cn2ncc3c(NCCCN4CCOCC4)ncnc32)cc1,-0.227
10,O=C(N/N=C/c1ccc2c(c1)OCO2)C1COc2ccccc2O1 (stereo unspecified),0.435
11,COc1ccccc1Nc1nc2nonc2nc1N1CCCCC1C (stereo unspecified),-0.202
12,Nc1ccc(SC(F)(F)F)cc1C(=O)c1ccccc1,-0.00154
13,COc1cc(CNc2ccc(N3CCCC3)cc2)ccc1OCc1ccccc1,3.82 (active)
14,CC(=O)Nc1cccc(NC(=O)CSc2nnc(Cc3cccn3C)n2-c2ccc(C)cc2)c1,-0.278
15,CCc1ccc(C2C(C#N)=C(N)C(C#N)(C#N)C3=CCC(C(C)(C)C)CC32)cc1 (stereo unspecified),-0.0406
16,COc1ccc2cc(C(=O)OC(C)C)sc(=O)c2c1OC,-0.229
17,COc1ccc(S(=O)(=O)NCCC(=O)NC2CCCCCCC2)cc1,3.82 (active)
18,O=S(=O)(N/N=C/c1ccc(OC2CSC2)cc1)c1ccccc1,-0.00217
